# Article PMC7862700, “An all-to-all approach to the identification of sequence-specific readers for epigenetic DNA modifications on cytosine”
# How the values were obtained:
# Assay in all cases: DAPPL (digital affinity profiling via proximity ligation, sequencing); 10 mM Tris-HCl pH 7.5, 50 mM NaCl, 1 mM DTT, 4% glycerol, room temperature, 30 min; GST-TFs on glutathione beads, 16-mer random dsDNA library, 0.1% formaldehyde crosslink after washing; high values mean tight binding
# [1] = biological target: T1, FEV (Homo sapiens, UniProt Q99581 1-238); settings: protein: recombinant; tags: N-terminal GST; dsDNA, one strand shown
# T1 sequence: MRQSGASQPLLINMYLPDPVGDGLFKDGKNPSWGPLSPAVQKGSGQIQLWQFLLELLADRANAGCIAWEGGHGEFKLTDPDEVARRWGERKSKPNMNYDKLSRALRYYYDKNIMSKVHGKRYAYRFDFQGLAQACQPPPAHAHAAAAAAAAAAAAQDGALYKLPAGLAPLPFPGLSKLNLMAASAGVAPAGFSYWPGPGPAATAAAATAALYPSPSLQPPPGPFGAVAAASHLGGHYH
# Method in brief: (§1)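 Binding signal is given per hexamer as its read frequency for a factor divided by its frequency in the tag-only sample. GST-fused human transcription factors were expressed in yeast, captured on glutathione beads, barcoded with DNA and pooled with that sample, then incubated with 200 nmole of a 16-mer random double-stranded DNA library in Tris/NaCl/DTT/glycerol buffer for 30 min at room temperature. The pools were then washed, crosslinked, proximity-ligated, amplified by PCR and sequenced on an Illumina NextSeq500.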
# [2] = biological target: ETV5 (Homo sapiens, UniProt P41161 1-510); settings: protein: recombinant; tags: N-terminal GST; dsDNA, one strand shown
# Method in brief: as §1
# [3] = biological target: HSF1 (Homo sapiens, UniProt Q00613 1-529); settings: protein: recombinant; tags: N-terminal GST; chain copies: 3; dsDNA, one strand shown
# Method in brief: as §1
# [4] = biological target: T2, SPIC (Homo sapiens, UniProt Q8N5J4 1-248); settings: protein: recombinant; tags: N-terminal GST; dsDNA, one strand shown
# T2 sequence: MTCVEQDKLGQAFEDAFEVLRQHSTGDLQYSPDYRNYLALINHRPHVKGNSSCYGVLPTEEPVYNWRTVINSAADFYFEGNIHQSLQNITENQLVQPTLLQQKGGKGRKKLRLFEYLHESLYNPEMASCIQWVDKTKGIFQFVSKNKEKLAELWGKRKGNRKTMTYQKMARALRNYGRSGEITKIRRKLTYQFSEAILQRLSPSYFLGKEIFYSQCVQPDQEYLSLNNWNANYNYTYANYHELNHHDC
# Method in brief: as §1
# [5] = biological target: ELF4 (Homo sapiens, UniProt Q99607 1-663); settings: protein: recombinant; tags: N-terminal GST; dsDNA, one strand shown
# Method in brief: as §1
# [6] = biological target: T3, ELK4 (Homo sapiens, UniProt P28324-2 1-405); settings: protein: recombinant; tags: N-terminal GST; dsDNA, one strand shown
# T3 sequence: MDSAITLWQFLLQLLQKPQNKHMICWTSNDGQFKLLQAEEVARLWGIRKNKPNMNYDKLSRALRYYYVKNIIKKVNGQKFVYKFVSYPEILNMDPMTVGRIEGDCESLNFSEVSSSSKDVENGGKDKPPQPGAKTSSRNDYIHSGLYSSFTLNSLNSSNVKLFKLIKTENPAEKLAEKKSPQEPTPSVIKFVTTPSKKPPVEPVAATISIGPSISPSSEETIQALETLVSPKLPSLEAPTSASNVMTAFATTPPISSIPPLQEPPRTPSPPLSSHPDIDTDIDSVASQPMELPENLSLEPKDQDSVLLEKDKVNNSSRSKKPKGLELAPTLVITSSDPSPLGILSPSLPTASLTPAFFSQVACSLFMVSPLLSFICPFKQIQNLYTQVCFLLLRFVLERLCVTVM
# Method in brief: as §1
# [7] = biological target: T4, ETV2 (Homo sapiens, UniProt O00321 1-342); settings: protein: recombinant; tags: N-terminal GST; dsDNA, one strand shown
# T4 sequence: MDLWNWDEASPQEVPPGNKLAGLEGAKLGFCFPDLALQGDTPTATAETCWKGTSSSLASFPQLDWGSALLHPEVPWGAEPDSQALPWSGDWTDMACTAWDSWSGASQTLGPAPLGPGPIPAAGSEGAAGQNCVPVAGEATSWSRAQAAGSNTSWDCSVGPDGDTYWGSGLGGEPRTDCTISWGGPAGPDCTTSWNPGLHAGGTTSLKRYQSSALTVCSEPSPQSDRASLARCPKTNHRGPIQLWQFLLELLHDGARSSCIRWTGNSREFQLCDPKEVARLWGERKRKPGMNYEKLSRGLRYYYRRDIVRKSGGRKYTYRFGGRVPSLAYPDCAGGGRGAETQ
# Method in brief: as §1
# [8] = biological target: T5, ELF3 (Homo sapiens, UniProt P78545 1-371); settings: protein: recombinant; tags: N-terminal GST; dsDNA, one strand shown
# T5 sequence: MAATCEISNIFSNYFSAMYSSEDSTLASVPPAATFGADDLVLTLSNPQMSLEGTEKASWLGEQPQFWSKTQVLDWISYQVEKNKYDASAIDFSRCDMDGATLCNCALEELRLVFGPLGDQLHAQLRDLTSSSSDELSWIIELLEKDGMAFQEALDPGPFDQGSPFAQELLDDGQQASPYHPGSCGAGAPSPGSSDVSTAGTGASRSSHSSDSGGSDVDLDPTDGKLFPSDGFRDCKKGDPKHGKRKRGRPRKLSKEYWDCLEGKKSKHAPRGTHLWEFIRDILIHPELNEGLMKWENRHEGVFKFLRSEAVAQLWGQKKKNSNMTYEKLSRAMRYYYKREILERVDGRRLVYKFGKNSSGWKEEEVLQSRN
# Method in brief: as §1
# [9] = biological target: CRX (Homo sapiens, UniProt O43186 1-299); settings: protein: recombinant; tags: N-terminal GST; dsDNA, one strand shown
# Method in brief: as §1
# [10] = biological target: ETV1 (Homo sapiens, UniProt P50549 1-477); settings: protein: recombinant; tags: N-terminal GST; dsDNA, one strand shown
# Method in brief: as §1
# [11] = biological target: T6, ERF (Homo sapiens, UniProt P50548 1-548); settings: protein: recombinant; tags: N-terminal GST; dsDNA, one strand shown
# T6 sequence: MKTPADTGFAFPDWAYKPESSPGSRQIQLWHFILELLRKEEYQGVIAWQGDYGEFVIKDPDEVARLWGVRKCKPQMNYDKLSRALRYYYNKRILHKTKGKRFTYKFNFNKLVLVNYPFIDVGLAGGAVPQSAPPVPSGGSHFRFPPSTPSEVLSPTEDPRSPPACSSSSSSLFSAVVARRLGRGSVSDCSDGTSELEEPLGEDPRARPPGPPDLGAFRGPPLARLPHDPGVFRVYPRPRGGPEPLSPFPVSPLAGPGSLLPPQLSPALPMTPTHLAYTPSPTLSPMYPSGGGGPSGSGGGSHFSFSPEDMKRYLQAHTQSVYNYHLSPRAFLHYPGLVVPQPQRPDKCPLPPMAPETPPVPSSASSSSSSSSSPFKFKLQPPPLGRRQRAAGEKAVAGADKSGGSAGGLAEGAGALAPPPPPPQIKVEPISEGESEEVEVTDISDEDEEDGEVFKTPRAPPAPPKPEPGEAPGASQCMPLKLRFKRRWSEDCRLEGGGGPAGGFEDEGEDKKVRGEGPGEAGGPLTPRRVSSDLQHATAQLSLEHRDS
# Method in brief: as §1
# [12] = biological target: T7, ETV3L (Homo sapiens, UniProt Q6ZN32 1-361); settings: protein: recombinant; tags: N-terminal GST; dsDNA, one strand shown
# T7 sequence: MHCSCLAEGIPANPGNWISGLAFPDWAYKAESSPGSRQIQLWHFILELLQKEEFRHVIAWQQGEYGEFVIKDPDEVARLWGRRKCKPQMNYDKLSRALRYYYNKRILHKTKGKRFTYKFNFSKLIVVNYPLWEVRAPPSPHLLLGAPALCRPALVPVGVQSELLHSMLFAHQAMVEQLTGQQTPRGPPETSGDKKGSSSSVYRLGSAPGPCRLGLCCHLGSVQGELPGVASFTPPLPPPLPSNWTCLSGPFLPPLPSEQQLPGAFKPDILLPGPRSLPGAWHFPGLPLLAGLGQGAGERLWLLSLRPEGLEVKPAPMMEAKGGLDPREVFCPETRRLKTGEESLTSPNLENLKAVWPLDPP
# Method in brief: as §1
# [13] = biological target: T8, ETS2 (Homo sapiens, UniProt P15036 1-469); settings: protein: recombinant; tags: N-terminal GST; dsDNA, one strand shown
# T8 sequence: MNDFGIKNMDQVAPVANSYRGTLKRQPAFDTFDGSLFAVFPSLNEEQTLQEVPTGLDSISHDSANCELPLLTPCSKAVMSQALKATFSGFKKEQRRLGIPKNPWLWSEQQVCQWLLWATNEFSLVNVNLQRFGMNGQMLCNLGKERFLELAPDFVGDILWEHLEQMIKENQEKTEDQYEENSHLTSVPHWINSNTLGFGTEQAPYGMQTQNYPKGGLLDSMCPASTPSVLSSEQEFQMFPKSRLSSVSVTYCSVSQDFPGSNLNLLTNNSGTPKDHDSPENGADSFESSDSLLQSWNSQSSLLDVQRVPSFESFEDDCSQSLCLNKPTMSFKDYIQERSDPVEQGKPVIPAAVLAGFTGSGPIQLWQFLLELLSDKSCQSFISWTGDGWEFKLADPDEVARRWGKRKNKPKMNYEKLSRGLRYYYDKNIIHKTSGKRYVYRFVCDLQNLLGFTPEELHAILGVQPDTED
# Method in brief: as §1
# [14] = biological target: T9, SPDEF (Homo sapiens, UniProt O95238 1-335); settings: protein: recombinant; tags: N-terminal GST; dsDNA, one strand shown
# T9 sequence: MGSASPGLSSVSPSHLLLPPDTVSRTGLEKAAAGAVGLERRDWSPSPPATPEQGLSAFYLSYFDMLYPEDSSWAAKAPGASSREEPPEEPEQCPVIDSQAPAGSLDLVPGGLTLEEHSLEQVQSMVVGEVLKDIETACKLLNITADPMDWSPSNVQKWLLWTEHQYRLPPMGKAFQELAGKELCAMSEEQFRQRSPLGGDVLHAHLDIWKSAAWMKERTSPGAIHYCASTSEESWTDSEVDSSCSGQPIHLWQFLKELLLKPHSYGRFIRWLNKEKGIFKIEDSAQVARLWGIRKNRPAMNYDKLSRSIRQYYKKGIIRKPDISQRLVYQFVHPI
# Method in brief: as §1
# [15] = biological target: T10, ETV7 (Homo sapiens, UniProt Q9Y603 1-341); settings: protein: recombinant; tags: N-terminal GST; dsDNA, one strand shown
# T10 sequence: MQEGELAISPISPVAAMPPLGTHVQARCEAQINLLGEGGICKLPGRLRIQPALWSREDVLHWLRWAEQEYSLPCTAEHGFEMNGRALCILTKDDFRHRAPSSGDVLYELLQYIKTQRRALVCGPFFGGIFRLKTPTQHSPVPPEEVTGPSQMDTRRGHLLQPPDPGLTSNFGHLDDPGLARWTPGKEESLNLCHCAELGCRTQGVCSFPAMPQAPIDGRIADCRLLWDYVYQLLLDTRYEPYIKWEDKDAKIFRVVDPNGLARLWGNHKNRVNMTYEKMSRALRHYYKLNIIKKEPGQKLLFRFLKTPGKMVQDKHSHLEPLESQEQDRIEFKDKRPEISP
# Method in brief: as §1
# [16] = biological target: T11, ELF5 (Homo sapiens, UniProt Q9UKW6-2 1-255); settings: protein: recombinant; tags: N-terminal GST; dsDNA, one strand shown
# T11 sequence: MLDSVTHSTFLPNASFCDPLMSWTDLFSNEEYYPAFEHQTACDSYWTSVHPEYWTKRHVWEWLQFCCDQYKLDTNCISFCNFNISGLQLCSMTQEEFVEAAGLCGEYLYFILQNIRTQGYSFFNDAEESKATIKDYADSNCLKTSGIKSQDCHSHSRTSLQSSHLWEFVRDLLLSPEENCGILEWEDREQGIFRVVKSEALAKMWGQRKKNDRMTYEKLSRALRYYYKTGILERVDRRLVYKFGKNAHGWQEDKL
# Method in brief: as §1
# [17] = biological target: T12, ETV3 (Homo sapiens, UniProt P41162-2 1-143); settings: protein: recombinant; tags: N-terminal GST; dsDNA, one strand shown
# T12 sequence: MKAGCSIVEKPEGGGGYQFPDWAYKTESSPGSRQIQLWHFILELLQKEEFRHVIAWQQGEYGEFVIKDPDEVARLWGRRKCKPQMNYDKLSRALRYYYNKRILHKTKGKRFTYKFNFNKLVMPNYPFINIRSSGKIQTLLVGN
# Method in brief: as §1
# [18] = biological target: ETV6 (Homo sapiens, UniProt P41212 1-452); settings: protein: recombinant; tags: N-terminal GST; dsDNA, one strand shown
# Method in brief: as §1
# ETV1, sequence (P50549 whole entry): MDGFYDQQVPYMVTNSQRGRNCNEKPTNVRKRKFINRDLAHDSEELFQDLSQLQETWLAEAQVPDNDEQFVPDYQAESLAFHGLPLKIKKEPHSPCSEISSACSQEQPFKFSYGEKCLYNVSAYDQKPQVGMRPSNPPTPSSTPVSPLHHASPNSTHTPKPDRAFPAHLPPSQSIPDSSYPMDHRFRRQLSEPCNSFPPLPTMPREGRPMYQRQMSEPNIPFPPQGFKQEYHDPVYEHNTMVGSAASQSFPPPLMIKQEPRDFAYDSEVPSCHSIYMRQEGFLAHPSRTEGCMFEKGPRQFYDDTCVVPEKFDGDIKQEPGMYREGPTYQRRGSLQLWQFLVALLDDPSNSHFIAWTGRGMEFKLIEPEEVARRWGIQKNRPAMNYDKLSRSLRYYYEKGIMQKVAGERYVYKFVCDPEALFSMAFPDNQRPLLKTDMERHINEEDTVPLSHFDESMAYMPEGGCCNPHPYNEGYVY
# ELF4, sequence (Q99607 whole entry): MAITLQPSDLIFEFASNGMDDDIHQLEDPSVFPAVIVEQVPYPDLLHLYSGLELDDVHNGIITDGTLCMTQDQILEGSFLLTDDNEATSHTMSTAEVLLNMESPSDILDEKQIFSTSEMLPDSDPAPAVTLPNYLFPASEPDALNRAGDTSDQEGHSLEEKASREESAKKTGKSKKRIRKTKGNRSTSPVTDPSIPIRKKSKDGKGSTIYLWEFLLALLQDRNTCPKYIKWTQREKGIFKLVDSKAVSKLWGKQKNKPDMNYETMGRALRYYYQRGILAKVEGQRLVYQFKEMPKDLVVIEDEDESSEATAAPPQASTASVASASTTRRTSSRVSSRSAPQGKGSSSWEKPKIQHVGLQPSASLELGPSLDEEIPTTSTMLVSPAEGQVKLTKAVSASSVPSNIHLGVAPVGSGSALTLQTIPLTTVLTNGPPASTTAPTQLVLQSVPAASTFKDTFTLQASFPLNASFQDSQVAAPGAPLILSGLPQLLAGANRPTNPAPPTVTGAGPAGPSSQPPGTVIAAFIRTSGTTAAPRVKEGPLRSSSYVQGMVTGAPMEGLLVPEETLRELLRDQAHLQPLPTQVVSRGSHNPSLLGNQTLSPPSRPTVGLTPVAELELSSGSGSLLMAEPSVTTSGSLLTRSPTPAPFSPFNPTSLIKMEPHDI
# ETV6, sequence (P41212 whole entry): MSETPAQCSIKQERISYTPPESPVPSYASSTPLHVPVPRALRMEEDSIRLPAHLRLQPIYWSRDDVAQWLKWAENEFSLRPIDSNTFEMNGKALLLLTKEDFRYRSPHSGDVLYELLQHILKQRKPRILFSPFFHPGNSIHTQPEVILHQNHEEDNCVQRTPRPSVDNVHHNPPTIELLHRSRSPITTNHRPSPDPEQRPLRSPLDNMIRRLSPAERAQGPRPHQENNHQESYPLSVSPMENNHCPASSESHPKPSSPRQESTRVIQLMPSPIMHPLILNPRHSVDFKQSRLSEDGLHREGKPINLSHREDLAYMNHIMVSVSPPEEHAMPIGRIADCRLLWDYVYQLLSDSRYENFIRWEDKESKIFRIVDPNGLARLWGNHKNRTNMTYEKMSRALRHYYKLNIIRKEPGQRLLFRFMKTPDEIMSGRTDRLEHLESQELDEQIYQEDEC
# HSF1, sequence (Q00613 whole entry): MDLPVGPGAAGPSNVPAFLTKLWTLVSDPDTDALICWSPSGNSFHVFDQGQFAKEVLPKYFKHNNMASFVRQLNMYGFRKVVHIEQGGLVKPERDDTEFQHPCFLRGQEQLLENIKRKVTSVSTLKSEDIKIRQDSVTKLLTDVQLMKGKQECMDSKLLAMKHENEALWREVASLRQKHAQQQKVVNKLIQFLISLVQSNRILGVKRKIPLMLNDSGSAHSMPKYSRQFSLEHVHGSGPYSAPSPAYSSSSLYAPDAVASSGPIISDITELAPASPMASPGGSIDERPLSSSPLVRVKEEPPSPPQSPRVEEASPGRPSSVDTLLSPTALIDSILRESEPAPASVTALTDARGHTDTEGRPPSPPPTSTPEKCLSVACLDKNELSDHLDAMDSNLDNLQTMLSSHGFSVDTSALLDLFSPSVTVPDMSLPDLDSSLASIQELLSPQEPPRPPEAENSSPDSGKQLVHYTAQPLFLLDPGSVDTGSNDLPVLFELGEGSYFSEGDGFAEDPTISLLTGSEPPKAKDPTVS
# CRX, sequence (O43186 whole entry): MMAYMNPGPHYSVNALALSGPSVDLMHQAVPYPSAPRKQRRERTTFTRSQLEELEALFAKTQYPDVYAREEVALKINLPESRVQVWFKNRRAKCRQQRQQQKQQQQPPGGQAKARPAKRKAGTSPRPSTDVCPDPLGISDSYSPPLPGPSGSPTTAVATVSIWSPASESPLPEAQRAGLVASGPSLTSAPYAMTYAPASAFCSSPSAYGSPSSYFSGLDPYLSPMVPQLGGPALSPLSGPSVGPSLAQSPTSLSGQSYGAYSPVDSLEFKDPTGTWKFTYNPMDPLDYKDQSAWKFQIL
# ETV5, sequence (P41161 whole entry): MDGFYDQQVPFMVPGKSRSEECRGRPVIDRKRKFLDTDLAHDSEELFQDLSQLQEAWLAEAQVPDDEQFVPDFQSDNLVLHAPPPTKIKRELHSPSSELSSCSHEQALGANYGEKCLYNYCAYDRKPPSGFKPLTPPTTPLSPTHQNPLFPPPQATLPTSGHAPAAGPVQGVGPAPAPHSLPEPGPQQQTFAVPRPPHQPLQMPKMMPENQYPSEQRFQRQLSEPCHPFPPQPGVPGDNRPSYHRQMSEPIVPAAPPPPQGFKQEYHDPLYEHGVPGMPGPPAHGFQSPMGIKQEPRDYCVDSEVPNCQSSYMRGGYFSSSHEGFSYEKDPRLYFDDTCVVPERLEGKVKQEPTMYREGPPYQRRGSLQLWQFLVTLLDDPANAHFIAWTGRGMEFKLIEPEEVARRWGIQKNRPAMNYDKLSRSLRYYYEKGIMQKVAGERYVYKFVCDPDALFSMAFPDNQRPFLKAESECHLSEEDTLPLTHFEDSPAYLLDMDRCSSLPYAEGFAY
sequence,measurement,setting,value
TATACC,binding signal,[1],"1.23 fold enrichment (6-mer frequency, TF over GST control)"
same,binding signal,[2],"1.09 fold enrichment (6-mer frequency, TF over GST control)"
same,binding signal,[3],"1.1 fold enrichment (6-mer frequency, TF over GST control)"
same,binding signal,[4],"1.14 fold enrichment (6-mer frequency, TF over GST control)"
same,binding signal,[5],"1.21 fold enrichment (6-mer frequency, TF over GST control)"
same,binding signal,[6],"1.22 fold enrichment (6-mer frequency, TF over GST control)"
same,binding signal,[7],"1.15 fold enrichment (6-mer frequency, TF over GST control)"
same,binding signal,[8],"1.12 fold enrichment (6-mer frequency, TF over GST control)"
same,binding signal,[9],"1.26 fold enrichment (6-mer frequency, TF over GST control)"
same,binding signal,[10],"1.31 fold enrichment (6-mer frequency, TF over GST control)"
same,binding signal,[11],"1.27 fold enrichment (6-mer frequency, TF over GST control)"
same,binding signal,[12],"1.15 fold enrichment (6-mer frequency, TF over GST control)"
same,binding signal,[13],"1.24 fold enrichment (6-mer frequency, TF over GST control)"
same,binding signal,[14],"1.26 fold enrichment (6-mer frequency, TF over GST control)"
same,binding signal,[15],"1.15 fold enrichment (6-mer frequency, TF over GST control)"
same,binding signal,[16],"1.22 fold enrichment (6-mer frequency, TF over GST control)"
same,binding signal,[17],"1.26 fold enrichment (6-mer frequency, TF over GST control)"
same,binding signal,[18],"1.21 fold enrichment (6-mer frequency, TF over GST control)"
